Drawing on PubChem BioAssay (NCI), this text covers growth for 15 molecules.

What all share (test): NCI-60 one-dose screen, 48 h (100 = growth as untreated, 0 = no growth, -100 = all killed)
Holding throughout (details): 10 µM unless noted

The test system of assay [1] is NCI-H23 lung.
Assay [2] has as its system NCI-H226 lung.
In assay [3] the test system is NCI-H322M lung.
Assay [4] has as its system HOP-62 NSCLC.
The subject of assay [5] is NCI-H460 lung.
Assay [6] relates to NCI-H522 lung.
Assay [7] has as its system A549/ATCC NSCLC.
Assay [8] deals with 786-0 renal.
In assay [9] the test system is COLO 205 colon.

Each structure is given as a SMILES string. Compounds without any hit were thinned out: in the full panel of roughly 83,000, 20% have a hit.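 Interpretation: 100, growth as untreated; towards 0, rising growth inhibition; 0, no net growth; 0 to -100, cell death. Compounds scoring below 10 were considered active.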 Unmarked numbers belong to inactive results. Calls of active or inactive are those of the source.

As for `Cc1ccc(NC(=O)c2cc(NCc3cc(O)ccc3O)ccc2O)cc1`, the growth is 92.9% in [1]; 95.4% in assay [2]; 101% in assay [3]; 97.9% in assay [4]; 102% in [5]; -27.5% (active) in assay [6]. The values for the growth in [7], in [8] and in assay [9] were 80.5%, 101% and 105%, respectively.

In the case of `NC(N)=N/N=C/c1ccc(Cl)cc1`, the growth in assay [1] was 99.7%; in [2], 80.1%; in assay [3], 105%; in assay [4], 75%; in assay [5], 53.6%; in assay [6] it was 79.9%. In addition, the growth in assay [7] was 92.1%; in assay [8], 97.1%; in assay [9] it was 77.6%.

On to `c1csc(-c2cnc3nonc3n2)c1`, for which the growth in [1] is 72.8%; in assay [2], 88.1%; in assay [3], 90.4%; in assay [4], 87.9%; in [5] it was 102%; in assay [6] it was 70.7%. The results for the growth in assay [7], in assay [8] and in assay [9] were 94.2%, 101% and 91.3%, respectively.

`CC(C)(C)[Si](C)(C)OC1[C@@H](CNC(N)=O)O[C@@H](n2cnc3c(NC(=O)Nc4ccccc4)ncnc32)[C@H]1O[Si](C)(C)C(C)(C)C` (stereo not given in full): the growth is 62.4% in [1]; 75.9% in [2]; 119% in assay [3]; 78.1% in assay [4]; 5.08% (active) in assay [5]; 63.8% in assay [6]. Besides, the growth in [7] is 37.6%; in assay [8], 58.8%; in [9], 9.85% (active).

With `C#CCO[C@H]1CC[C@H](OCC#C)[C@@H]2[C@H]1[C@H]1C[C@@H]3[C@@]4(C)CCC[C@@](C)(C(=O)OC)[C@@H]4CC[C@@]23C=C1C(C)C`, the growth was 64.3% in assay [1]; 81.7% in assay [2]; 88.5% in assay [3]; 77.5% in assay [4]; 104% in assay [5]; -66.5% (active) in assay [6]. Further, the growth in [7] was 57.1%; in assay [8], -23.5% (active); in [9] it was 83.5%.

With `Cc1cc(O)c2cc3c(O)c(O)ccc3cc2c1`, the growth in assay [1] was 101%; in [2] it was 115%; in assay [3], 119%; in [4] it was 120%; in assay [5], 125%; in [6] it was 88.6%. Further, the growth in assay [7] is 117%; in [8], 91.5%; in assay [9] it was 123%.

As for `CN1C(=O)NC(Cc2c[nH]c3c(Cl)cccc23)C1=O` (stereo not given), the growth was 102% in [1]; 93.8% in assay [2]; 120% in assay [3]; 107% in assay [4]; 112% in assay [5]; 96.4% in assay [6]. Moreover, the growth in assay [7] was 102%; in [8], 109%; in assay [9], 105%.

Turning to `Nc1c(C(=O)C[C@@H](N)CO)ccc2c1C(=O)CCO2`, the growth was 55.2% in assay [1]; 76.3% in [2]; 16.7% in [3]; 28.1% in [4]; 13% in assay [5]; 45.1% in assay [6]. The growth in assay [7] is 40.4%; in assay [8], 78.6%; in assay [9] it was 46.9%.

As to `COc1ccc(-c2nn(C(=O)NCCN(C)C)cc2-c2ccncc2)cc1Cl`, the growth was 63.5% in assay [1]; 46.4% in assay [2]; 109% in assay [3]; 16% in assay [4]; 27.4% in assay [5]; 28.2% in assay [6]. In addition, the growth in [7] was 32.6%; in assay [8] it was 34.8%; in [9], 25.1%.

In the case of `COc1cc(/C=C\c2cc(/C=C\c3ccc(O)c(OC)c3)n(C(=O)Nc3ccc(C(F)(F)F)cc3)n2)ccc1O`, the growth was 51.3% in [1]; 82.7% in assay [2]; 82.7% in assay [3]; 62.9% in assay [4]; 18.3% in assay [5]; 7.32% (active) in assay [6]. In addition, the figures for the growth in assay [7], in [8] and in assay [9] were 43%, 20.1% and 51.3%, respectively.

Consider `CCCCCCCCCCCCNC(=O)N[C@H](C(=O)N[C@H]1/C=C/CCNC(=O)/C=C/[C@H](C)NC1=O)C(C)C`, for which the growth was -42.8% (active) in assay [1]; -87% (active) in assay [2]; 3.54% (active) in assay [3]; -65.1% (active) in [4]; 2.24% (active) in [5]; -21.7% (active) in [6]. Besides, the growth was 10.5% in assay [7], -37.7% (active) in [8] and -51.3% (active) in assay [9].

For the molecule `N=C(N)c1ccc(NCCNc2ccc(C(=N)N)cc2)cc1`, the growth was 85.9% in assay [1]; 62.6% in assay [2]; 95.5% in assay [3]; 121% in assay [4]; 50.3% in [5]; 92.9% in assay [6]. Moreover, the growth in [7] is 42.2%; in [8], 117%; in [9], 142%.

In the case of `O=C(CCl)N1c2ccccc2Oc2ccc3ccccc3c21`, the growth was -48.4% (active) in assay [1]; 3.48% (active) in [2]; 91.4% in assay [3]; -16.6% (active) in [4]; 2.15% (active) in [5]; -83.1% (active) in [6]. Further, the growth in [7] is 30%; in assay [8], -89.4% (active); in assay [9] it was -94.2% (active).

With `O=C(CCCCCCN1CC(=O)N2[C@@H](c3ccc(Cl)c(Cl)c3)c3[nH]c4ccccc4c3C[C@H]2C1=O)NO`, the growth was 54% in [1]; 84.8% in assay [2]; 53.5% in assay [3]; 54.1% in [4]; 39.1% in assay [5]; 17.8% in [6]. In addition, the growth is 79.9% in assay [7], 71.8% in assay [8] and 58.9% in assay [9].

As for `COc1ccccc1/C=C/C(=O)CCC(=O)O`, the growth in assay [1] is 106%; in [2] it was 104%; in assay [3], 101%; in assay [4] it was 96.2%; in [5] it was 111%; in assay [6], 103%. Moreover, the growth was 108% in assay [7], 96.7% in assay [8] and 120% in assay [9].
